Reference: the supplement of paper PMC8007513
Counter-ions that a name gives are not always drawn. ± gives the standard error. In all, about 1,300 compounds went through this assay and about 75 (6%) showed an effect of 50% or more. Many of the other results were omitted from the sample, so strong results are more common in it than they were.

Tested on: Trichoderma virens ATCC 9645
Assay: growth yield (OD600) relative to untreated control; higher = less growth inhibition
Conditions: compound concentration: 100 uM
How it was run: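 Library compounds (100 μM final), with or without a co-applied biocide (200 ng ml^−1), were added to 100 μl aliquots of Trichoderma virens ATCC 9645 spores at 15,000 spores ml^−1 in potato dextrose broth. Cultures were grown at 30 °C in 96-well plates, and OD600 was measured at 40 h and 72 h. Each growth value is a mean of duplicate screens, expressed relative to the control with neither agent.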

Structure (SMILES) | growth yield (40 h) | growth yield (72 h)
NCC(CC(=O)O)c1ccc(Cl)cc1 (racemic) [Baclofen (R,S)] | 105 ± 4.1% | 105 ± 4.7%
CCCCCC[C@H]1C(=O)O[C@H](C)[C@H](NC(=O)c2cccc(NC=O)c2O)C(=O)O[C@@H](C)[C@@H]1OC(=O)CC(C)C [Antimycin A] | 27.5 ± 1.1% | 49.6 ± 2.6%
CN[C@@H]1[C@@H](O)[C@@H](O[C@@H]2[C@@H](O)[C@H](O[C@H]3O[C@H](CN)CC[C@H]3N)[C@@H](N)C[C@H]2N)OC[C@]1(C)O.CN[C@@H]1[C@@H](O)[C@@H](O[C@@H]2[C@@H](O)[C@H](O[C@H]3O[C@H]([C@@H](C)N)CC[C@H]3N)[C@@H](N)C[C@H]2N)OC[C@]1(C)O.CN[C@@H]1[C@@H](O)[C@@H](O[C@@H]2[C@@H](O)[C@H](O[C@H]3O[C@H]([C@@H](C)NC)CC[C@H]3N)[C@@H](N)C[C@H]2N)OC[C@]1(C)O [Gentamicine sulfate] | 101% | 97.3%
NC(=O)OCCCc1ccccc1 [Phenprobamate] | 104 ± 6.3% | 101 ± 4.6%
CCCC(C)C1(CC)C(=O)NC(=O)NC1=O (stereo not given) [Pentobarbital] | 101.3 ± 0.95% | 102 ± 1.7%
C[C@]12C/C(=C/O)C(=O)C[C@@H]1CC[C@@H]1[C@@H]2CC[C@@]2(C)[C@H]1CC[C@]2(C)O [Oxymetholone] | 96.9 ± 9.2% | 91.5 ± 4.8%
CCNCC(O)c1cccc(O)c1 (stereo not given) [Etilefrine hydrochloride] | 105 ± 3% | 103.1 ± 0.94%
COc1cccc(C2(O)CCCCC2CN(C)C)c1 (stereo not given) [Tramadol hydrochloride] | 101 ± 1.3% | 99.8 ± 2.1%
CC1OC(OC2/C=C/C=C/C=C/C=C/CC/C=C/C=C/[C@H](C)[C@@H](O)[C@@H](C)[C@H](C)OC(=O)CC(O)CC(O)CC(O)CCC(O)C(O)C[C@]3(O)CC(O)C(C(=O)O)C(C2)O3)C(O)C(N)C1O (stereo not given in full) [Nystatine] | 97.4 ± 5.6% | 107.3 ± 0.94%
CC(=O)OCC1=C(C(=O)O)N2C(=O)[C@@H](N)[C@H]2SC1 [Cephalosporanic acid, 7-amino] | 105 ± 5.7% | 107 ± 6.2%
O=C([O-])c1ccccc1-c1c2cc(Br)c(=O)cc-2oc2[c]([Hg+])c([O-])c(Br)cc12.[Na+].[Na+].[OH-] [Merbromin] | 2.54 ± 0.95% | 2.2 ± 0.94%
Oc1cc(Cl)ccc1Oc1ccc(Cl)cc1Cl [Triclosan] | 6.99 ± 4.1% | 3.25 ± 0.1%
C#CCN(C)[C@H](C)Cc1ccccc1 [Selegiline hydrochloride] | 102 ± 1.4% | 104 ± 5%
CC[C@H](C)[C@H]1O[C@]2(C=C[C@@H]1C)C[C@@H]1C[C@@H](C/C=C(\C)[C@@H](O[C@H]3C[C@H](OC)[C@@H](O[C@H]4C[C@H](OC)[C@@H](O)[C@H](C)O4)[C@H](C)O3)[C@@H](C)/C=C/C=C3\CO[C@@H]4[C@H](O)C(C)=C[C@@H](C(=O)O1)[C@]34O)O2.CO[C@H]1C[C@H](O[C@H]2[C@H](C)O[C@@H](O[C@@H]3/C(C)=C/C[C@@H]4C[C@@H](C[C@]5(C=C[C@H](C)[C@@H](C(C)C)O5)O4)OC(=O)[C@@H]4C=C(C)[C@@H](O)[C@H]5OC/C(=C\C=C\[C@@H]3C)[C@]54O)C[C@@H]2OC)O[C@@H](C)[C@@H]1O [Avermectin B1] | 107 ± 5.6% | 105 ± 2.3%
O=C(CCCN1CCC(n2c(=O)[nH]c3ccccc32)CC1)c1ccc(F)cc1 [Benperidol] | 102 ± 5.2% | 99.9 ± 7.2%
CCC(=O)O[C@@](Cc1ccccc1)(c1ccccc1)[C@@H](C)CN(C)C [Levopropoxyphene napsylate] | 106 ± 2.9% | 103 ± 3.4%
CCN(CC)C(C)C(=O)c1ccccc1 (stereo not given) [Amfepramone hydrochloride] | 102 ± 3% | 99 ± 3.1%
C[C@@H]1C[C@@H]([C@H](O)CC2CC(=O)NC(=O)C2)C(=O)[C@@H](C)C1 [Cycloheximide] | 46.7 ± 7.3% | 75.5 ± 5.5%
C=CCC1(CC(C)C)C(=O)NC(=O)NC1=O [Butalbital] | 98.2% | 96.5%
CNCC(O)c1ccc(O)cc1 (racemic) [(+,-)-Synephrine] | 105 ± 4.3% | 100 ± 2.3%
